# In all, about 340,000 compounds went through this assay and about 6,200 (1.8%) were called active. Not shown: some 10% with an inconclusive outcome. Shown is part of a subset that was picked to be rich in actives. Where a call stands in place of a potency, no number is given. A number with no mark means an inactive call. The call rests on the fitted dose curve; in most records, active means well fitted activation curve with a large enough effect; inconclusive means small, poorly fitted or top-dose-only effect; inactive means no such curve, though single readings can be large or run the other way.
# Test: A quantitative high throughput screen for small molecules that induce DNA re-replication in SW480 colon adenocarcinoma cells. Further: nearly all actives have a fitted effect of over 55% in size.
# Settings: Hoechst DNA content imaging, 48 h; series mostly up to 46.1 µM
# Procedure, shortened: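 Quantitative HTS format with DMSO vehicle controls; 48 hr drug incubation at 37 C, then 40 min Hoechst staining and scanning imager measurement at 405 nm excitation.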
# Potency means the concentration at half of the fitted maximal effect.
Structure (SMILES),Potency,re-replication activation
CN1c2ccc(C=O)c3c(C=O)ccc(c23)N(C)C1(C)C,3.26 µM (active),–
Cc1ccc(S(=O)(=O)NCC(=O)NNC(=O)c2ccc(Br)cc2)cc1C,inactive,–
COc1ccc(-c2ccc3c(c2)[C@@H]2C[C@H](N(C)S(=O)(=O)c4ccccc4)[C@H]([C@H](C)O)C(=O)N2CC3)cc1,inactive,–
CN(CCc1ccccc1)C(=O)c1cccc(NC(=O)Cc2cccc(NC(=O)C3CCCN(C(=O)CCc4ccccc4)C3)c2)c1 (stereo not drawn),inactive,–
Cc1ccc(C)c(N2CCN(C(=O)CCc3nc(-c4cccc(C(F)(F)F)c4)no3)CC2)c1,inactive,–
Cc1cnc(NC(=O)CSc2nnc(-c3ccc(Cl)cc3Cl)n2N)s1,inactive,–
O=C(NCCN1CCOCC1)c1ccc2c(c1)ncn2C1CCCC1,inactive,–
NC(=O)c1ccccc1N(Cc1ccccc1)S(=O)(=O)c1ccccc1,inactive,–
COC(=O)C1=C(C)N(c2ccc(Br)cc2)C(=O)/C1=C\c1ccco1,inactive,–
COc1ccc(NC(=S)NC2CCS(=O)(=O)C2)cc1 (stereo not drawn),inactive,–
O=C(Nc1cccc(Cl)c1N1CCOCC1)c1cccnc1,inactive,–
Cc1ccc(NC(=O)CN(C)C(=O)c2ccc(Cl)c(S(=O)(=O)NCc3ccco3)c2)cc1,inactive,–
CCOC(=O)c1c(S(=O)(=O)Nc2cccc(Cl)c2)c(C)n(C)c1C,8.2 µM (active),–
Cc1ccc(NC(=O)CC(=O)Nc2ccc(C)cc2)cc1,inactive,–
Cc1cc(C)nc(Nc2n[nH]c(-c3ccccc3N)n2)n1,29.1 µM (active),–
CCOC(=O)C1=C(CN2CCCCCC2)NC(=O)NC1c1cccc([N+](=O)[O-])c1 (stereo not drawn),inactive,–
CN(NC(=O)c1ccccc1F)c1nc(C(F)(F)F)nc2ccccc12,0.517 µM (active),–
CC1CCCN(C(=O)CN2C(=O)c3ccccc3S2(=O)=O)C1 (stereo not drawn),inactive,–
O=C(NN=Cc1ccccc1)c1ccccc1,inactive,–
O=C(CCc1nc2ccccc2c(=O)[nH]1)OCC(=O)c1cccc(Cl)c1,inactive,–
COc1ccc(/C=C2/CCCc3ccccc3C2=O)cc1,9.2 µM (active),–
O=C(Nc1ccc(O)cc1)c1ccccc1O,inactive,–
Cc1cccn2c(=O)c3cc(C(=O)N4COCC4(C)C)n(C)c3nc12,inactive,–
C=CCN1C=C(C(=O)c2ccccc2)C(=O)CC1,inactive,–
COc1ccc(NC(=O)/C(N=Nc2cccc(S(=O)(=O)Nc3ccc(SC(F)F)cc3)c2)=C(\C)O)cc1,inactive,–
COc1ccc(CN2C(CC(=O)Nc3cccnc3)c3ccc(C(F)(F)F)cc3S2(=O)=O)cc1 (stereo not drawn),–,-6.2% [at 9.22 µM]
S=C(Nc1ccccc1)Nc1ccc2ccccc2c1,inactive,–
CCOC(=O)C1=CN(Cc2ccc(Br)cc2)S(=O)(=O)N(C)C1C (stereo not drawn),inactive,–
